# Experimental data as given in PubChem BioAssay.
# The other results are listed elsewhere or left out. Calls of active or inactive are those of the source. Cut-off read from the data, not from the text of the source, unless noted: active = activation above about 33%; inactive = the rest.
# What was measured:
# [1] = molecular target: Carboxy-terminal domain RNA polymerase II polypeptide A small phosphatase 1 (Homo sapiens) (UniProt Q9GZU7); assay: Scp-1 binding by thermal shift, confirmation, orthogonal assay for Scp-1 inhibitor project, biophysical, differential scanning fluorimetry (AID 540329;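 active = substances whose mean melting-temperature shift, as a percentage of the reference inhibitor's shift, reaches about 5.3%, limit read from the data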;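 note: 0% = Tm of DMSO wells and 100% = Tm with sodium orthovanadate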); settings: Recombinant SCP1, Sypro Orange thermal shift Tm; at 40 µM; stronger effect = higher value
# [2] = inhibitors of PAF-induced NF-kB signaling, retest, confirmation, cell-based, GFP fluorescence, single concentration (AID 602472; in the data active = inhibition above about 40%;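 note: stimulus PAF is a Pseudomonas aeruginosa filtrate and not platelet activating factor; plate controls were DMSO wells with stimulus for no effect and unstimulated DMSO wells for full effect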); settings: KKLEB CF airway cells, overnight, at 5 µM, stronger effect = higher value
# [3] = inhibitors of PAF-induced NFkB signaling in CF airway cells, dose response, cell-based, uHTS hits, panel, cytotoxicity readout (AID 624344); settings: CF bronchial epithelial cells, PAF-induced NFkB reporter inhibition, with PAF, run 1; at 79 µM (top of the series) unless noted
# [4] = as above; settings: CF bronchial epithelial cells, PAF-induced NFkB reporter inhibition, with PAF, run 2; at 79 µM (top of the series) unless noted
# [5] = activators of apoptotic CHOP UPR arm, confirmation, cell-based, CHO-CHOP luciferase reporter, single concentration (AID 463112); settings: CHO-CHOP cells, CHOP-luciferase reporter luminescence; at 10 µM; stronger effect = higher value; percent of tunicamycin response, DMSO as zero;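 note: 0% = DMSO wells and 100% = tunicamycin 10 µg/mL wells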
# [6] = inhibition of Brca1/Bard1 split-luciferase complementation, confirmation, counter-screen for Mdm2/MdmX interaction inhibitor project, luminescence, single concentration (AID 504668; call rule not given here); settings: Brca1/Bard1 bimolecular luciferase complementation counterscreen, at 8 µM, stronger effect = higher value
# [7] = molecular target: Protein Mdm4 (Homo sapiens) + E3 ubiquitin-protein ligase Mdm2 (Homo sapiens) (UniProt O15151+Q00987); assay: retested Mdm2-MdmX interaction blockers, confirmation, cell-based, luminescence, single concentration, set 2 (AID 504601;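 active = mean inhibition of the luminescence signal across two replicates at or above 26 percent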); settings: SaOS-2 split-luciferase Mdm2/MdmX complementation, at 8 µM, stronger effect = higher value
# [8] = HIF-2a reporter inhibitor retest, confirmation, luminescence, 786-0 RCC cells (AID 651580;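 active = mean inhibition across four replicates of at least 40 percent at the single tested concentration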); settings: HIF-2a luciferase reporter luminescence, overnight, at 18.8 µM, stronger effect = higher value
# [9] = HIF-1a luciferase reporter signal reduction – MiaPaCa-2 cells, single concentration, counter-screen for HIF-2a inhibitor project, confirmation (AID 651589;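 active = mean inhibition of the reporter signal across four replicates at the single tested dose of 50% or more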); settings: MiaPaCa-2 HIF-1a luciferase reporter, desferoxamine, overnight; at 18.8 µM; stronger effect = higher value
# [10] = molecular target: Sentrin-specific protease 8 (Homo sapiens) (UniProt Q96LD8); assay: SENP8 protease inhibitors, retest, confirmation, biochemical, luminescence, single concentration (AID 488912;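 active = mean inhibition across replicates above about 50%, limit read from the data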); settings: Recombinant SENP8, Z-RLRGG-aminoluciferin luminescence, 60 min; at 12.5 µM; stronger effect = higher value
# [11] = molecular target: Sentrin-specific protease 6 (Homo sapiens) (UniProt Q9GZR1); assay: SENP6 protease inhibitors, confirmation, biochemical, luminescence, single concentration (AID 488915;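 active = mean inhibition above about 50% in the one-dose retest, limit read from the data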); settings: recombinant SENP6, Z-RLRGG-aminoluciferin luminescence; at 12.5 µM; stronger effect = higher value
# [12] = molecular target: Sentrin-specific protease 7 (Homo sapiens) (UniProt Q9BQF6); assay: SENP7 protease inhibitors, retest, confirmation, biochemical, luminescence, single concentration (AID 488917;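 active = mean inhibition above about 50% in the one-dose retest, limit read from the data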); settings: recombinant SENP7, Z-RLRGG-aminoluciferin luminescence, 40 min; at 12.5 µM; stronger effect = higher value
# Caspase-3 (Homo sapiens) = Caspase-3 (Homo sapiens) (UniProt P42574); assay: caspase-3 protease inhibitors, confirmation, selectivity assay for SENP inhibitor project, biochemical, single concentration (AID 488918;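 active = mean inhibition above about 50%, limit read from the data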;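 note: plate controls were enzyme with DMSO for no effect and wells without caspase-3 for full effect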); settings: purified caspase-3, Z-DEVD-aminoluciferin luminescence, 60 min; at 12.5 µM; stronger effect = higher value
# [13] = luciferase luminescence interference by compounds, confirmation, artefact control for SENP inhibitor project, biochemical, single concentration, SENP8 reaction pre-completed (AID 488919;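 active = mean inhibition above about 50% when retested at one dose, limit read from the data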;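 note: plate controls were DMSO wells with completed reaction for no effect and substrate without enzyme for full effect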); settings: Pre-incubated SENP8/Z-RLRGG-aminoluciferin, at 12.5 µM, stronger effect = higher value
# [14] = molecular target: Tumor necrosis factor receptor superfamily member 10B (Homo sapiens) (UniProt O14763); assay: caspase-8 TRAIL sensitization, hit retest, confirmation, cell-based, NB7+caspase-8, with/without TRAIL, luminescence panel (AID 651596; in the data active = activity above about 50%); settings: NB7 neuroblastoma + caspase-8, TRAIL sensitization, luminescence viability, with TRAIL, mean of runs, at 10 µM, stronger effect = higher value
# [15] = as above; settings: NB7 neuroblastoma + caspase-8, without TRAIL, luminescence viability, without TRAIL, mean of runs, at 10 µM
# [16] = Peg3 promoter reporter inhibitors, retest, confirmation, cell-based, HeLa, luciferase reporter, single concentration (AID 602417;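 active = at 20 µM dose, 40% or more inhibition averaged across four replicates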); settings: HeLa PEG-Prom luciferase reporter, luminescence, overnight; at 20 µM; stronger effect = higher value
# PEG-3 [17] = molecular target: PEG-3 (UniProt Q6IN02); assay: Peg3 promoter luciferase inhibitors, potency, dose response, cell-based, HeLa, CREF/GAPDH counter-screen panel (AID 624167); settings: CREF/GAPDH counter-screens; HeLa PEG-Prom luciferase reporter, overnight, run 1, dose range 1, at 100 µM (top of the series) unless noted
# PEG-3 [18] = molecular target: PEG-3 (UniProt Q6IN02); assay: as above; settings: CREF/GAPDH counter-screens; HeLa PEG-Prom luciferase reporter, overnight, run 2, dose range 1, at 100 µM (top of the series) unless noted
# Rat fibroblasts (CREF) [19] = assay: as above; settings: CREF/GAPDH counter-screens; run 1, dose range 1, at 100 µM (top of the series)
# Rat fibroblasts (CREF) [20] = assay: as above; settings: CREF/GAPDH counter-screens; run 2, dose range 1, at 100 µM (top of the series)
# Sentrin-specific protease 6 (Homo sapiens), sequence (Q9GZR1 628-1112 limits assumed): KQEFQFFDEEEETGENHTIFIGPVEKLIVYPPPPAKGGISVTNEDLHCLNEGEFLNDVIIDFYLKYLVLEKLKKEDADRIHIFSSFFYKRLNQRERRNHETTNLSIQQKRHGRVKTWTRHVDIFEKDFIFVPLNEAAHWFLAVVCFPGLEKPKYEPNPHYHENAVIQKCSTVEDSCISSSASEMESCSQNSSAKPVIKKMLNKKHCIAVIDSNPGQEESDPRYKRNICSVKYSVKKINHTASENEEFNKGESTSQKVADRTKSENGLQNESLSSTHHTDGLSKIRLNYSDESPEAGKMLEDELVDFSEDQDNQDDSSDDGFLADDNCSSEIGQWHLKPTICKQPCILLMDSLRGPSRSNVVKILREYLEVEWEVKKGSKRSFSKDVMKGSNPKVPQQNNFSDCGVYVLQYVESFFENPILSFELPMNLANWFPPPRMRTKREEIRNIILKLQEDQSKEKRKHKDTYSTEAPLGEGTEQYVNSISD
# Sentrin-specific protease 7 (Homo sapiens), sequence (Q9BQF6 706-1050 limits assumed): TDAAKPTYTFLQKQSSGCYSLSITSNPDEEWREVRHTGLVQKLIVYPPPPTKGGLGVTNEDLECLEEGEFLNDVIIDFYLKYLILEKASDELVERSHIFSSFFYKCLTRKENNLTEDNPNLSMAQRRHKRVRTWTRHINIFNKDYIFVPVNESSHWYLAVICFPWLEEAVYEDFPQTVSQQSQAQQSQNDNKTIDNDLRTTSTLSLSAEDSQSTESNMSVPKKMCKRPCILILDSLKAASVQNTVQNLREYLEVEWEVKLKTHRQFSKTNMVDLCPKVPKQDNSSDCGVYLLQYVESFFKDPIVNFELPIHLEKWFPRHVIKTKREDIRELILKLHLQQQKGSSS
# Caspase-3 (Homo sapiens), sequence (P42574 28-227 limits assumed): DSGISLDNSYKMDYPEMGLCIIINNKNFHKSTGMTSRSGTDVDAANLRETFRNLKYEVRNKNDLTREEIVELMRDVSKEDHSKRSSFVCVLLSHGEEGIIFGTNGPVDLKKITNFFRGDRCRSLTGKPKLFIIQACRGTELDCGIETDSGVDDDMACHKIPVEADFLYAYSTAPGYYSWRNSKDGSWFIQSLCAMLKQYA
# Protein Mdm4 (Homo sapiens) + E3 ubiquitin-protein ligase Mdm2 (Homo sapiens), sequence (O15151 whole entry, looked up): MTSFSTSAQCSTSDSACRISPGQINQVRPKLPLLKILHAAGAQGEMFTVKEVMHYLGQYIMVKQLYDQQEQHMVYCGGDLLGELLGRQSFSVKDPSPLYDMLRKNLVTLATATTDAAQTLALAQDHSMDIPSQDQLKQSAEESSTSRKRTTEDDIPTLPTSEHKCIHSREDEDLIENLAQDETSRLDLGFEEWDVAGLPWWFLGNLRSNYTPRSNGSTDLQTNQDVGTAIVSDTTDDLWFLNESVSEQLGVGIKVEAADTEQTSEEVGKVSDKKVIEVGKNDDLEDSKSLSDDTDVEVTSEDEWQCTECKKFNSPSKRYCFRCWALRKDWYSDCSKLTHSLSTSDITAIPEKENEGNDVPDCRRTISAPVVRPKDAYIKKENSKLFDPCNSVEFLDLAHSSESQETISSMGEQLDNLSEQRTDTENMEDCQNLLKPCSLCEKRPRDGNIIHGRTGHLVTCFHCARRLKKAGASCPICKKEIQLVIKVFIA
# Protein Mdm4 (Homo sapiens) + E3 ubiquitin-protein ligase Mdm2 (Homo sapiens), sequence (Q00987 whole entry, looked up): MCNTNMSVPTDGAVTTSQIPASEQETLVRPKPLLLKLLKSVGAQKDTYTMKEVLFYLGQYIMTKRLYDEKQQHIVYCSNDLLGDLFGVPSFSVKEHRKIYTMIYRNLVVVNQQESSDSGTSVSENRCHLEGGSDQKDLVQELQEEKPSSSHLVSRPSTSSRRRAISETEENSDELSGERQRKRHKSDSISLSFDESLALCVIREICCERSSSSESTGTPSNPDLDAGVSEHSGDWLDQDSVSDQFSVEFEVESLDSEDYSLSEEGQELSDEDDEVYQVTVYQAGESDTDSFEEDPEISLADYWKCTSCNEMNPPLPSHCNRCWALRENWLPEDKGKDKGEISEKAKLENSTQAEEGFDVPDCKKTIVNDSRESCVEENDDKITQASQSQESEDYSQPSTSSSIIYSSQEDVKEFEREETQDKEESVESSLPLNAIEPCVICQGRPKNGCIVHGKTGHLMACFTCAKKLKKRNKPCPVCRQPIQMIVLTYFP
# Sentrin-specific protease 8 (Homo sapiens), sequence (Q96LD8 whole entry, looked up): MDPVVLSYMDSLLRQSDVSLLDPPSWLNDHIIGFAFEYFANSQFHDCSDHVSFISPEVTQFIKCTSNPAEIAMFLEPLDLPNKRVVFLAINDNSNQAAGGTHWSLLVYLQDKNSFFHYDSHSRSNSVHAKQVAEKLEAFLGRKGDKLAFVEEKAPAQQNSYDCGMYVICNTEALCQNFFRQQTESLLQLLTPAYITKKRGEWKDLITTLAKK
# PEG-3, sequence (Q6IN02 whole entry, looked up): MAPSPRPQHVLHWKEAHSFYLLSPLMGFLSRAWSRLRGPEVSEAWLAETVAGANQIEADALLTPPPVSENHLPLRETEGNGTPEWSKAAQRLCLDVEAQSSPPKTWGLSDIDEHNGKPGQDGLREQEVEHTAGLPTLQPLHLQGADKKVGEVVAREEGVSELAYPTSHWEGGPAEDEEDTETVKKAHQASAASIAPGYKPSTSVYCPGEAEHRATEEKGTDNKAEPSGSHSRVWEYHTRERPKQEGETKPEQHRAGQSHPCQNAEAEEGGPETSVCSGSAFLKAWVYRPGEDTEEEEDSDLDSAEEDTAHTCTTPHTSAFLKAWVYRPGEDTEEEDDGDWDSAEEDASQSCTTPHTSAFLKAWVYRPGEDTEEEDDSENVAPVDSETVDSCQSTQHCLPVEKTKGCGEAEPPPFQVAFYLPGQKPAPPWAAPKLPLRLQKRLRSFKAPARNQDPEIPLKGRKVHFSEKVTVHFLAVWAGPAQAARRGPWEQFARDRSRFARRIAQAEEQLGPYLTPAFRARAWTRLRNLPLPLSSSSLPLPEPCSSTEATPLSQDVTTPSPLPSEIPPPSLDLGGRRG
# Carboxy-terminal domain RNA polymerase II polypeptide A small phosphatase 1 (Homo sapiens), sequence (Q9GZU7 76-261 limits assumed): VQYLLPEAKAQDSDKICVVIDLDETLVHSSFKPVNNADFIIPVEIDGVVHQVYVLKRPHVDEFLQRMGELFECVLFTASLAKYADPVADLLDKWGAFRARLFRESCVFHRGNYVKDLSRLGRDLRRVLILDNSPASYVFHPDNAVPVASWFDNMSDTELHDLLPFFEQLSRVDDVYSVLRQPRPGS
# Tumor necrosis factor receptor superfamily member 10B (Homo sapiens), sequence (O14763 whole entry, looked up): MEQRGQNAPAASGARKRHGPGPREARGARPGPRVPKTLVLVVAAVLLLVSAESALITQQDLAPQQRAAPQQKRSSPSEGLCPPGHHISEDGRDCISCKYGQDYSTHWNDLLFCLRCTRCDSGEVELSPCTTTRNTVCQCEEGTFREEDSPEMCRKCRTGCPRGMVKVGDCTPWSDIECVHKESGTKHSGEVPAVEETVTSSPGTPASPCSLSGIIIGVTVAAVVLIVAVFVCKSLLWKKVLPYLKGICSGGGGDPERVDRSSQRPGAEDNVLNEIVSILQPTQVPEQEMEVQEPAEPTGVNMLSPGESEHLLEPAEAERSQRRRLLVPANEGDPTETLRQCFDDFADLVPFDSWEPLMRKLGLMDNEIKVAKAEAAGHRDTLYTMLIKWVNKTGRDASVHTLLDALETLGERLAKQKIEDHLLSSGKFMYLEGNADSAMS
compound,measurement,setting,value
Cc1cc(C(=O)OCC(=O)NCc2ccco2)c(C)n1-c1ccccc1,thermal shift relative to vanadate control,[1],-3.06% (inactive)
N/C(=N\OC(=O)N1c2ccccc2Sc2ccccc21)c1ccc(Br)cc1,thermal shift relative to vanadate control,[1],-22.1% (inactive)
COc1ccc(C2=Nn3c(nnc3-c3ccccc3OC)SC2)cc1OC1CCCC1,inhibition,[2],98.4% (active)
same,inhibition,[3],98.7%
same,inhibition,[4],118% [at 39.5 µM]
COc1ccccc1-n1nnnc1S(=O)(=O)Cc1ccc(Cl)cc1,inhibition,[2],99.1% (active)
same,inhibition,[3],110%
same,inhibition,[4],104%
CCOc1ccc2nc(Cl)c(C3CC(c4ccccc4)=NN3C(=O)c3cccs3)cc2c1 (stereo not drawn),activation,[5],-1.15% (inactive)
COc1ccccc1/C=N\Nc1cc(C)nc(-n2nc(C)cc2C)n1,activation,[5],38% (active)
CCOC(=O)c1sc(NC(=O)CCN2CCOCC2)c(C(=O)OCC)c1C,activation,[5],-1.25% (inactive)
COc1ccc(-c2cc(C(F)(F)F)nc(S(C)(=O)=O)n2)cc1OC,activation,[5],210% (active)
same,inhibition,[6],24.3% (active)
CN(C)CCCn1c(SCc2ccc(Cl)cc2)nnc1-c1ccncc1,activation,[5],-0.025% (inactive)
COc1ccc(OC)c(Nc2nc(-c3ccc(O)c(O)c3)cs2)c1,activation,[5],187% (active)
COC(=O)c1ccc(C(=O)Nc2cc(Cl)ccc2Cl)cc1NC(=O)c1ccccc1C,activation,[5],10.6% (inactive)
CC1CC2=C(CC1/C=N/NC(N)=S)C(C)(C)CCC2 (stereo not drawn),activation,[5],29.4% (inactive)
CC1(C)CCSC(/C=C/c2ccccc2)=N1,activation,[5],68% (active)
same,inhibition,[6],30.5% (active)
same,inhibition,[2],-24.9% (inactive)
CCCCCC(=O)Nc1ccc(C(=O)N/N=C/c2ccc([N+](=O)[O-])cc2)cc1,activation,[5],79% (active)
O=C1Nc2ccc(Br)cc2/C1=N/N=C/C1=C(N2CCOCC2)C(=C\c2ccccc2)/CC1,activation,[5],53.4% (active)
O=C1CC(c2cccc(Cl)c2)CC(O)=C1C=Nc1ccccc1 (stereo not drawn),activation,[5],70.8% (active)
CSc1nc(-c2ccccc2)nc(C(Cl)Cl)n1,activation,[5],28.5% (inactive)
same,inhibition,[7],97.7% (active)
same,inhibition,[8],59.7% (active)
same,inhibition,[9],105% (active)
CCCc1cc(=S)n2c([nH]c3ccccc32)c1C#N,activation,[5],-0.45% (inactive)
Cc1c(NC(=O)CSc2cccc3cccnc23)c(=O)n(-c2ccccc2)n1C,activation,[5],123% (active)
O=[N+]([O-])c1ccc(C=Nc2ccc(Cl)cc2Cl)s1,activation,[5],74.2% (active)
same,inhibition,[10],9.7% (inactive)
same,inhibition,[11],19.4% (inactive)
same,inhibition,[12],18.5% (inactive)
same,inhibition,Caspase-3 (Homo sapiens),7.4% (inactive)
same,inhibition,[13],8.1% (inactive)
COc1cccc2sc(Nc3nc(C)c(C(C)=O)s3)nc12,activation,[5],58.5% (active)
same,inhibition,[10],51.3% (active)
same,inhibition,[11],47.9% (inactive)
same,inhibition,[12],83.9% (active)
same,inhibition,Caspase-3 (Homo sapiens),56.6% (active)
same,inhibition,[13],72.3% (active)
Oc1c(CN2CCN(c3ccc(F)cc3)CC2)cc(Cl)c2cccnc12,activation,[5],196% (active)
same,inhibition,[6],25.7% (active)
CS(=O)(=O)N(Cc1ccccc1)c1ccc(C(=O)NN=C2CCCCCC2)cc1,activation,[5],-1.8% (inactive)
COc1ccc2c(c1OC)C(=O)OC2Nc1nc(-c2ccccc2)cs1 (stereo not drawn),activation,[5],29.9% (inactive)
same,inhibition,[7],103% (active)
same,inhibition,[2],106% (active)
same,inhibition,[8],26% (inactive)
same,inhibition,[9],105% (active)
same,inhibition,[3],109%
same,inhibition,[4],103%
OCCNc1nc(Nc2ccc(Cl)c(Cl)c2)nc2ccccc12,activation,[5],41% (active)
same,inhibition,[6],24.3% (active)
same,inhibition,[2],81.5% (active)
same,inhibition,[3],110%
same,inhibition,[4],105%
CCOC(=O)/C=c1\s/c(=C\c2ccc(C#N)cc2)c(=O)n1CC(=O)Nc1cccc(C)c1C,activation,[5],1.05% (inactive)
COc1ccccc1N=Cc1c(O)c2ccccc2oc1=O,activation,[5],124% (active)
same,inhibition,[10],43.2% (inactive)
same,inhibition,[11],53.7% (active)
same,inhibition,[12],49.6% (inactive)
same,inhibition,Caspase-3 (Homo sapiens),19.3% (inactive)
same,inhibition,[13],27.7% (inactive)
O=C(NCCc1ccc(Cl)cc1)c1cccc(N2CCCC2=O)c1,activation,[5],1.95% (inactive)
S=C1SCN(CCN2CCOCC2)CN1Cc1ccccc1,activation,[5],102% (active)
COc1cc(/C=C2/C(=O)ON=C2C)ccc1OCc1ccccc1F,activation,[5],3.58% (inactive)
Nc1nc(CC(=O)CSc2ccc(Cl)cc2)nc(Nc2ccc(F)cc2)n1,activation,[5],40% (active)
same,inhibition,[6],29.2% (active)
C=CS(=O)c1sc(Cl)c(N2CCOCC2)c1[N+](=O)[O-] (stereo not drawn),activation,[5],-10.6% (inactive)
CSc1nnc(NC(=O)c2nc(S(=O)(=O)Cc3ccc(C)cc3)ncc2Cl)s1,activation,[5],87% (active)
same,inhibition,[7],100% (active)
same,activity,[14],74.5%
same,activity,[15],82.2%
Cc1cccc(CS(=O)(=O)c2ncc(Cl)c(C(=O)Nc3ccc(F)cc3)n2)c1,activation,[5],88.1% (active)
same,inhibition,[7],103% (active)
same,inhibition,[16],95.7% (active)
same,inhibition,[2],44% (active)
same,inhibition,[8],99.3% (active)
same,inhibition,[9],86.8% (active)
same,inhibition,PEG-3 [17],99.1%
same,inhibition,PEG-3 [18],98.3%
same,inhibition,Rat fibroblasts (CREF) [19],100%
same,inhibition,Rat fibroblasts (CREF) [20],96.3%
Cc1cccc(Nc2nc3c(S(=O)(=O)c4ccccc4)nnn3c3ccccc23)c1C,activation,[5],128% (active)
N#Cc1cccc(NC(=O)COC(=O)c2ccccc2C(=O)c2ccc(Cl)c([N+](=O)[O-])c2)c1,activation,[5],26.1% (inactive)
same,inhibition,[7],103% (active)
same,inhibition,[2],108% (active)
same,inhibition,[8],55.9% (active)
same,inhibition,[9],108% (active)
same,inhibition,[3],103%
same,inhibition,[4],111%
O=C(CSc1cccc2cccnc12)N/N=C/c1cccnc1,activation,[5],265% (active)
Cc1ccc(-c2nnc(-c3ccc(NC(=O)c4cccs4)cc3)o2)cc1,activation,[5],134% (active)
CC(C)(C)Nc1nc(-c2ccccn2)nc2ccccc12,activation,[5],20.4% (inactive)
same,inhibition,[6],23.3% (active)
COCCNc1nc(-n2nc(C)cc2C)nc2sc3c(c12)CCCC3,activation,[5],8.5% (inactive)
COc1ccc(C(=O)NCC(=O)N/N=C/c2ccc([N+](=O)[O-])o2)cc1OC,activation,[5],35.6% (active)
CC(=O)/C(=N\Nc1ccc(Cl)cc1Cl)Sc1cccc2cccnc12,activation,[5],184% (active)
